# According to PubChem BioAssay (NCATS):
# Values joined by “and” are separate entries in the source; they are usually repeats but may differ in a detail not shown here. Identical values can stand only once. Records with an inconclusive call do not appear. Active and inactive are the calls of the source. Unless noted, the call rests on the fitted dose curve.
# Tests used:
# [1] = qHTS assay for small molecule agonists of the antioxidant response element (ARE) signaling pathway (AID 651741; active means well fitted activation curve with a large enough effect in the signal ratio; the % refers to the signal ratio; further: potency means the concentration at half of the fitted maximal effect; on activation: % of control where 0% means no effect)
# Summary of the method: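 Reporter: beta-lactamase under ARE, stably in HepG2. Exposure: 16 h, 37 C, compounds delivered in DMSO by pin tool after 5 h cell preincubation. Readout: FRET substrate fluorescence after 2 h at RT.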
# [2] = qHTS assay for small molecule activators of the p53 signaling pathway (AID 651743; active means well fitted activation curve with a large enough effect in the signal ratio, not every such curve was filed as active; the % refers to the signal ratio; further: % of control where 0% means no effect); settings: HCT-116 p53RE-bla, beta-lactamase FRET ratio, 16 h; activation: stronger effect = higher value
# Summary of the method: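 Agonist-mode quantitative HTS in HCT-116 cells carrying a p53-response-element beta-lactamase reporter; 16 h compound treatment at 37 C, then FRET substrate loading for 2 h at room temperature and fluorescence read.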
# [3] = qHTS assay for small molecule activators of the nuclear factor-kappa B (NF-kB) signaling pathway (AID 651749; active means well fitted activation curve with a large enough effect in the signal ratio; the % refers to the signal ratio; further: % of control where 0% means no effect); settings: NF-kB-bla ME-180 cells, beta-lactamase FRET ratio, 16 h; stronger effect = higher value
# Summary of the method: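 Human ME-180 cervical cells with an NF-kB-bla construct; compounds added via 23 nL pin transfer, DMSO as vehicle; incubation 16 hr. Reporter activity measured by FRET disruption.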
# [4] = qHTS assay for small molecule disruptors of the mitochondrial membrane potential - 1 hr assay (AID 651754); further: nearly all actives have a fitted effect of over 35% in size; further: potency means the concentration at half of the fitted maximal effect
# Summary of the method: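 Loss of mitochondrial potential shifts the cationic dye from red mitochondrial aggregates to green cytoplasmic monomers. Cells (HepG2) are treated with compound for 1 hr before a 30 min dye incubation at 37C.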
# [5] = qHTS assay for small molecule disruptors of the mitochondrial membrane potential - 5 hr assay (AID 651755); further: nearly all actives have a fitted effect of over 40% in size; further: potency means the concentration at half of the fitted maximal effect
# Summary of the method: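 Seed HepG2 overnight, add compound, incubate 5 hr at 37C and 5% CO2, stain 30 min with Mito-MPS, then measure monomer (490/535 nm) and aggregate (540/590 nm) fluorescence.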
# [6] = target: Tumor necrosis factor (Homo sapiens) (UniProt P01375); experiment: qHTS assay to identify small molecules that stimulate Tumor Necrosis Factor-alpha (TNF-alpha) secretion (AID 651757; active means well fitted curve in the direction sought with a large enough effect in the signal ratio; the % refers to the signal ratio; further: 0% is about no effect)
# Summary of the method: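 Human monocytic THP-1 cells are plated, treated with compound and held at 37 C for 17 hrs. Labeled anti-TNF-alpha antibody mixture is then added; after 3 hr at room temperature, TR-FRET signal reports secreted TNF-alpha.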
# [7] = Cell Proliferation Assay against the HBL1 Cell Line (AID 651646; active means well fitted curve in the direction sought with a large enough effect; an effect the other way counts as inactive or inconclusive;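 further: cells exposed to compound for 48 h before reading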); settings: HBL1 DLBCL cells; at 46.1 µM (top of the series)
# Summary of the method: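 After a 48 h incubation of 500 HBL1 cells/well in phenol red-free RPMI plus 5% FBS, relative luciferase units from CellTiter-Glo gave percent activity against DMSO and 9.2 uM bortezomib (final) controls.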
# [8] = Cell Proliferation Assay against the TMD8 Cell Line (Caspase readout at 8 hrs) (AID 651713; active means well fitted curve in the direction sought with a large enough effect; an effect the other way counts as inactive or inconclusive;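 further: 0% = DMSO and 100% = 9.2 µM bortezomib caspase signal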)
# Source text: One class of targeted therapeutics showing early clinical success in killing of ABC DLBCL lines are small molecule inhibitors of the Bruton tyrosine kinase (BTK) 11. Thus, we chose to investigate what additional compounds, if any, would synergize with the BTK inhibitor Ibrutinib (PCI-32765).
# Prior to any combination assays, using an NCATS developed oncology compound library called the Mechanism of Interrogation Plate (MIPE), two well studied ABC DLBCL lines (TMD8 and HBL1) were screened using a cell viability assay (CellTiterGlo) and a 12-point titration series for each single agent. These initial experiments offered insight into the concentration range that offered the best coverage of activity and non-activity to assure relevant data is generated. […]
# A total of 500 log growing TMD8 cells are seeded per well in 5 uL of a RPMI with glutamine (or Glutamax), without phenol red plus 5% FBS and 1X Pen/Strep into 1536 -solid white high base tissue culture treated Greiner One Bio Plates (789173-F) using a multidrop combi dispenser and a small sterile cassette. […] The plates are then spun at 1000 rpms to remove bubbles and incubated for 15 minutes at room temperature before read on a ViewLux using a luminescent filter with a 10 second exposure. The relative luciferase units are used to calculated percent activity using DMSO as 0% and Bortezomib as 100%.
# [9] = qHTS assay to identify small molecules that stimulate interleukin-8 (IL-8) secretion (AID 651758; active means well fitted activation curve with a large enough effect in the signal ratio; the % refers to the signal ratio; further: potency means the concentration at half of the fitted maximal effect; on activation: 0% is about no effect)
# Summary of the method: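 Quantitative HTS in THP-1 monocytic cells at 2000 cells per well, with 16 hrs compound incubation at 37 C. IL-8 in the medium was then quantified by HTRF immunoassay, read after 1-3 hrs at room temperature.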
# [10] = Cell Proliferation Assay against the TMD8 Cell Line (Caspase readout at 16 hrs) (AID 651712; active means well fitted curve in the direction sought with a large enough effect; an effect the other way counts as inactive or inconclusive;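 further: 0% = DMSO and 100% = 9.2 µM bortezomib caspase activation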)
# Summary of the method: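 16 h, 37 °C, TMD8 (500 cells/well), RPMI/5% FBS no phenol red; Caspase-Glo 3/7, 15 min RT, luminescence; %act: DMSO 0, bortezomib 9.2 uM final 100.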
# Chain of Tumor necrosis factor (Homo sapiens) (P01375 whole entry, looked up): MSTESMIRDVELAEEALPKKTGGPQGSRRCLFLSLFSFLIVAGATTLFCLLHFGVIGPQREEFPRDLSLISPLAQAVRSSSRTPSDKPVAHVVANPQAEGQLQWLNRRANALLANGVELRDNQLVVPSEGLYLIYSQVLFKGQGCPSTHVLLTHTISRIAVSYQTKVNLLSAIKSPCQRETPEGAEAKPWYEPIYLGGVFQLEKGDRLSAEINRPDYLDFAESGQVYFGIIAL
smiles,measurement,setting,value
Nc1cc(-c2ccncc2)c[nH]c1=O,Potency,[1],inactive
same,activation,[2],-0.79% (inactive)
same,activation,[3],-2.44% (inactive)
CCCCCCCCCCCCCCCCCC(=O)O,Potency,[1],inactive
same,activation,[2],2.31% (inactive) and -5.31% (inactive) and -1.74% (inactive)
same,activation,[3],-1.37% (inactive) and -0.0787% (inactive)
same,Potency,[4],inactive
same,Potency,[5],inactive
same,outcome,[6],inactive
C=CCc1cccc(/C=N/NC(=O)CN2CCN(Cc3ccccc3)CC2)c1O,"viability, percent of control",[7],26%
same,outcome,[8],inactive
O=C1CN(/N=C/c2ccc([N+](=O)[O-])o2)C(=O)N1,activation,[2],5.55% (inactive)
same,Potency,[4],37.6 µM (active)
same,Potency,[9],inactive
O=C(O)[C@H](O)[C@@H](O)[C@H](O)[C@H](O)CO,Potency,[1],inactive
same,activation,[3],-5.45% (inactive)
S=c1[nH]c2ccccc2s1,Potency,[1],37.6 µM (active) and 27.3 µM (active)
same,activation,[2],-3.47% (inactive) and -2.03% (inactive)
same,Potency,[9],inactive
c1ccc2sc(SSc3nc4ccccc4s3)nc2c1,Potency,[1],26.6 µM (active)
same,activation,[2],1.84% (inactive) and -0.504% (inactive)
same,activation,[3],3.06% (inactive) and 1.84% (inactive)
same,outcome,[6],inactive
CN1CC(=O)N/C1=N/C(=O)Nc1cccc(Cl)c1,"viability, percent of control",[7],111%
same,outcome,[10],inactive
CC(C)NCC(O)COc1cccc2ccccc12 (stereo not drawn),Potency,[1],inactive
same,activation,[2],-4.3% (inactive) and -0.33% (inactive)
same,activation,[3],-0.327% (inactive) and 0.291% (inactive)
same,Potency,[4],inactive
same,Potency,[5],inactive
same,outcome,[6],inactive
COc1cc(CNC(=O)CCCC/C=C/C(C)C)ccc1O,activation,[2],-1.8% (inactive) and -5.67% (inactive)
same,activation,[3],0.091% (inactive) and 0.703% (inactive)
same,Potency,[4],inactive
same,Potency,[5],inactive
same,outcome,[6],inactive
CN(C)c1ccc(C(=C2C=CC(=[N+](C)C)C=C2)c2ccccc2)cc1,Potency,[4],0.75 µM (active)
same,Potency,[5],0.841 µM (active)
C=CCCCCCCCCC(=O)O,activation,[2],-2.56% (inactive)
same,activation,[3],-1.28% (inactive)
O=c1cc(-c2ccccc2)oc2ccccc12,Potency,[1],4.61 µM (active) and 5.45 µM (active)
same,activation,[3],-0.929% (inactive) and -1.54% (inactive)
O=C(OCc1ccccc1)c1ccccc1,activation,[3],0.212% (inactive)
O=C(O)c1ccccc1Nc1cccc(C(F)(F)F)c1,activation,[2],3.61% (inactive)
same,activation,[3],-0.0531% (inactive)
O=C(O)c1cc(O)c(O)c(O)c1,activation,[2],-4.32% (inactive)
same,activation,[3],-0.583% (inactive)
same,Potency,[4],inactive
same,Potency,[5],inactive
CCCCCCCCCCCCCCCC(=O)OC(C)C,activation,[2],-1.99% (inactive)
same,activation,[3],0.837% (inactive)
Nc1ccc([N+](=O)[O-])cc1O,activation,[2],-1.9% (inactive) and 0.18% (inactive)
same,activation,[3],0.687% (inactive) and -0.798% (inactive)
CCCOC(=O)c1ccc(O)cc1,activation,[2],-1.88% (inactive) and -2.94% (inactive) and -1.35% (inactive)
same,outcome,[6],inactive
same,Potency,[9],inactive
CN1CCC[C@H]1c1cccnc1,Potency,[4],inactive
same,Potency,[5],inactive
same,outcome,[6],inactive
O=C(Nc1ccccc1)c1cc([N+](=O)[O-])ccc1Cl,Potency,[1],1.22 µM (active)
same,activation,[2],4.29% (inactive)
Nc1ccc(O)c([N+](=O)[O-])c1,Potency,[1],26.6 µM (active) and 24.3 µM (active)
same,activation,[3],-0.599% (inactive) and -0.904% (inactive)
same,Potency,[4],33.5 µM (active)
Oc1ccccc1O,activation,[2],25.3% (inactive)
c1cnc2c(c1)ccc1cccnc12,activation,[3],1.8% (inactive)
same,Potency,[4],inactive
CN1[C@@H]2CC[C@H]1CC(OC(=O)C(CO)c1ccccc1)C2 (stereo partly drawn),Potency,[1],inactive
C#C[C@]1(O)CC[C@H]2[C@@H]3CCc4cc(O)ccc4[C@H]3CC[C@@]21C,activation,[2],11.3% (inactive) and 11.7% (inactive)
same,activation,[3],2.58% (inactive) and -0.453% (inactive)
same,Potency,[4],inactive
same,Potency,[5],inactive
same,outcome,[6],inactive
same,Potency,[9],75 µM (active)
Nc1nc2ccc([N+](=O)[O-])cc2s1,Potency,[1],66.8 µM (active)
same,activation,[3],-0.326% (inactive)
same,Potency,[4],16.8 µM (active)
same,Potency,[5],16.8 µM (active)
O=C(O)/C=C\C(=O)O,activation,[2],-1.58% (inactive)
same,activation,[3],-0.21% (inactive)
same,outcome,[6],inactive
NCCO,Potency,[1],inactive
same,activation,[2],-4.3% (inactive)
same,outcome,[6],inactive
CN(C)c1ccc(N=NS(=O)(=O)O)cc1,Potency,[1],37.6 µM (active) and 24.3 µM (active)
same,activation,[2],-1.59% (inactive) and 15.3% (inactive)
same,Potency,[4],15 µM (active)
same,Potency,[5],8.41 µM (active)
